According to PubChem BioAssay (NCI):
The panel holds about 79,000 compounds, 15% with a hit somewhere; the sample as a whole holds those more often. Rule as the data show it: active = growth inhibition above about 70%; inactive = the rest.

Tests used:
[1] = NCI Yeast Anticancer Drug Screen. Data for the rad50 strain (AID 155);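 also: 0% = growth of vehicle-only cultures of the same strain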; conditions: S. cerevisiae rad50 strain growth inhibition; at 50.0 µM; hits give high values
Outline: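 Relative growth inhibition (compound vs vehicle) was measured in yeast with a defined repair-gene alteration.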

[2] = NCI Yeast Anticancer Drug Screen. Data for the mec2-1 strain (AID 157); conditions: S. cerevisiae mec2-1 strain, at 50.0 µM, hits give high values
Outline: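 mec2-1 yeast strain, carrying an alteration in DNA damage repair or cell cycle control, was exposed to compounds; growth inhibition was measured relative to vehicle-treated controls.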

[3] = NCI Yeast Anticancer Drug Screen. Data for the sgs1 mgt1 strain (AID 161);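 also: 0% = growth of cultures given vehicle only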; conditions: S. cerevisiae sgs1 mgt1 strain, at 50.0 µM, hits give high values
Outline: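 Growth of a repair-deficient yeast mutant was monitored after compound treatment and expressed as inhibition relative to vehicle-treated cultures.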

[4] = NCI Yeast Anticancer Drug Screen. Data for the cln2 rad14 strain (AID 165);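 also: 0% = growth equal to vehicle treated cultures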; conditions: S. cerevisiae cln2 rad14 strain, at 50.0 µM, hits give high values
Outline: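 Yeast carrying cln2 and rad14 alterations (cell cycle control and DNA damage repair) were exposed to compounds. Growth inhibition was measured against vehicle-treated controls.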

[5] = NCI Yeast Anticancer Drug Screen. Data for the bub3 strain (AID 167); conditions: S. cerevisiae bub3 mutant strain, at 50.0 µM, hits give high values
Outline: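 Screening used yeast with an engineered genetic alteration affecting cell cycle control. Compound-exposed cultures were compared with vehicle cultures, and reduced growth was taken as inhibition.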

[6] = NCI Yeast Anticancer Drug Screen. Data for the mlh1 rad18 strain (AID 175); conditions: S. cerevisiae mlh1 rad18 strain growth inhibition; at 50.0 µM; hits give high values
Outline: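 Growth inhibition of the yeast strain was measured after compound exposure and expressed relative to vehicle-treated controls. The strain carries defined defects in DNA damage repair.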

Measured: growth inhibition

CCCN(CCC)c1ccc(C(=O)c2ccccc2)cc1
inactive: [1] -12.4% | [2] -3% | [3] -1% | [4] -33.8% | [5] 18.6% | [6] -6%

Clc1nc(Sc2ccc(Br)cc2)c(Cl)c(Sc2ccc(Br)cc2)n1
inactive: [1] -18.9% | [2] -2.3% | [3] 8.05% | [4] -0.8% | [5] 1.5% | [6] -17.6%

CCOc1ccc(S(=O)(=O)OCC)cc1
inactive: [1] -15.6% | [2] -14% | [3] -25.2% | [4] 1.35% | [5] -8.45% | [6] -19.6%

CC(=O)OCC1(C)NC(=O)c2ccccc2O1 (stereo not given)
inactive: [1] 8.2% | [2] 20.2% | [3] 6.9% | [4] 8.15% | [5] 9.7% | [6] 22.4%

O=Nc1c(-c2ccccc2)nnc(-c2ccccc2)c1N=O
inactive: [1] -24.9% | [2] 6.95% | [3] -0.3% | [4] -54.8% | [5] 34.7% | [6] -6.2%

O=Cc1ccc(N2CCCCC2)cc1
inactive: [1] 4.05% | [2] 7.95% | [3] -13.2% | [4] -24.2% | [5] -8.25% | [6] -4.45%

CC(C)(C)n1nc(C2CC2)cc1NC(=O)Nc1ccc(Cl)cc1
inactive: [1] -0.55% | [2] -8.25% | [3] -8.55% | [4] 8.85% | [5] -2.55% | [6] 2.4%

O=C1OCC/C1=C\c1cccc2ccccc12
inactive: [1] 5.2% | [2] 2.4% | [3] -3.45% | [4] 12.5% | [5] -5% | [6] 6.35%

CC=C(c1ccccc1)c1ccccc1
inactive: [1] -34% | [2] -25.2% | [3] -13.7% | [4] -10% | [5] -3.3% | [6] -15.2%

O=C(OCc1ccccc1CN1CCCCC1)c1ccc([N+](=O)[O-])cc1Cl
inactive: [1] -7.4% | [2] -6.45% | [3] 0.85% | [4] -34.9% | [5] -2.6% | [6] -29.7%

NC(=O)N1N=C2c3ccccc3SC[C@H]2[C@@H]1c1ccccc1
inactive: [1] 29.5% | [2] -23.2% | [3] -26.8% | [4] 2.55% | [5] -20.9% | [6] 21.6%

CCOC(=O)OCCCc1ccccc1
inactive: [1] -8.95% | [2] -2.95% | [3] -8.8% | [4] -15.4% | [5] -7.55% | [6] -6.8%

C(=C\c1csnn1)/c1ccc(/C=C/c2csnn2)cc1
inactive: [1] -18% | [2] 15.9% | [3] 7.7% | [4] 11.9% | [5] 5.3% | [6] -8.2%

CC(C)c1ccccc1NC(=O)C(=O)Cc1nc2ccccc2s1
inactive: [1] 23.2% | [2] 7.2% | [3] 19.7% | [4] -36.1% | [5] 38.3% | [6] 51.4%

CC(=Nc1ccc(Cl)c(Cl)c1)c1ccncc1
inactive: [1] -31.9% | [2] -10.1% | [3] -58% | [4] -31.6% | [5] 2.1% | [6] -35.1%

Cc1nc2sc(CCl)nn2c(=O)c1Cl
inactive: [1] 16.1% | [2] 34% | [3] 14.6% | [4] 17.9% | [5] 21.2% | [6] 10.8%

CC1=NN(c2ccc([N+](=O)[O-])cc2)C(=O)C1
inactive: [1] 25.6% | [2] 0.25% | [3] 22.6% | [4] 6.1% | [5] 25.6% | [6] 36.9%

CN1C(=O)C2C(C1=O)[C@H]1c3ccccc3C=CN1[C@@H]2C(=O)c1ccccc1 (stereo not given in full)
inactive: [1] 13.2% | [2] 7.7% | [3] -0.25% | [4] 0.6% | [5] -3.8% | [6] 10.1%

O=C(O)c1ccc(N2C(=O)c3ccccc3C2=O)cc1
inactive: [1] -19.1% | [2] 4.8% | [3] 1.95% | [4] -10.1% | [5] -18.3% | [6] 41.9%

O=C(C(c1ccccc1)C(C(=O)N(Cc1ccccc1)Cc1ccccc1)c1ccccc1)N(Cc1ccccc1)Cc1ccccc1 (stereo not given)
inactive: [1] -44.8% | [2] 7% | [3] -18.9% | [4] -14.3% | [5] -1.35% | [6] 28.3%
